PABP FP inh – PABP-poly(A) binding inhibition | AID 2014 | PABP-poly(A) RNA binding, fluorescence polarization | 1% of 290,000 active | P11940 | inhibition, % at 35 µM;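 also: calls also rest on retests at 20 µM and on dose response follow-up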
CRFBP-R2 block – antagonists of CRF-binding protein/CRF-R2 receptor complex | HEK293 CRF-R2/CRF-BP, CRF-induced calcium fluorescence | inhibition, % at 11.8 µM | 0.59% of 350,000 active | AID 588475;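 active = inhibition of the ligand-induced calcium signal above about 50% at the single tested concentration, limit read from the data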
PABP1 MLLE inh – inhibitors of microRNA-mediated deadenylation, human PABP1 MLLE binding; GST-MLLE / FITC-PAM2 fluorescence polarization; inhibition, % at 20 µM; 0.36% of 360,000 active; P11940; in the data active = inhibition above about 35%, passing the limit was not always enough;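 also: plate controls were DMSO wells with GST-MLLE for no effect and wells lacking GST-MLLE protein for full effect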
eIF4H FP inh – inhibitors of RNA binding by human eIF4H; Q15056; eIF4H fluorescence polarization binding assay; inhibition, % at 35 µM; 0.94% of 290,000 active; AID 2012;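 also: calls also rest on retests at 20 µM and on dose response follow-up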
PHOSPHO1 inh – inhibitors of human PHOSPHO1 phosphatase; recombinant PHOSPHO1, absorbance phosphatase assay; inhibition, % at 13.3 µM; Q8TCT1; 1.1% of 290,000 active; in the data active = inhibition above about 60%
Target sequence (Q8TCT1 whole entry, looked up): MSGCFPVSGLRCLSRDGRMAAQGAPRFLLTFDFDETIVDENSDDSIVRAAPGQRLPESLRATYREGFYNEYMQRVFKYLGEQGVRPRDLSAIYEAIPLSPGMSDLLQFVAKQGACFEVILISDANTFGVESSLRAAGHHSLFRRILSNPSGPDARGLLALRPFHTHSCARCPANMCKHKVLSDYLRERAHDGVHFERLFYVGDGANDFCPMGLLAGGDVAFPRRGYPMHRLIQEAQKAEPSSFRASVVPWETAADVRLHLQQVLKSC
* hit, by the source's call. This is a sample that favours compounds with a hit; in the whole collection about 2.6% have one here. Unless noted, no rule for the calls is given here.

For CCOC(=O)c1cc(-c2ccco2)nc2c1c(C)nn2-c1ccccc1 the results were PABP FP inh 4, CRFBP-R2 block -19, PABP1 MLLE inh -2, eIF4H FP inh 36 and PHOSPHO1 inh -4.
Screening COc1cc(/C=C2\CCC(C)C3=C(c4cc(OC)c(OC)c(OC)c4)C(C#N)=C(N)OC32)cc(OC)c1OC (centres undefined) returned CRFBP-R2 block -63 and PABP1 MLLE inh -131.
Screening COc1ccc2c(C)cc(SCC(=O)N3CCOCC3)nc2c1 returned PABP FP inh 124*, CRFBP-R2 block -54, PABP1 MLLE inh -86, eIF4H FP inh 124* and PHOSPHO1 inh -10.
Screening CC1=NN(C(=O)c2ccc(Br)cc2)C(O)(C(F)(F)OC(F)(F)F)C1 (centres undefined) returned PABP FP inh 8, CRFBP-R2 block 50*, PABP1 MLLE inh -8, eIF4H FP inh 4 and PHOSPHO1 inh 18.
`O=C1C(Cl)=C(Nc2ccccc2O)C(=O)N1c1ccccc1` gave PABP FP inh 6, CRFBP-R2 block 7, PABP1 MLLE inh -20, eIF4H FP inh -8 and PHOSPHO1 inh 60*.
Cc1ccc(-c2nnc(SCc3nc4ccccc4[nH]3)n2Cc2ccco2)cc1 was read as PABP FP inh 5, CRFBP-R2 block -19, PABP1 MLLE inh -95, eIF4H FP inh 2 and PHOSPHO1 inh 94*.
Screening O=C(NCC(F)(F)F)c1[nH]c(C(F)(F)F)nc1-c1ccccc1 returned PABP1 MLLE inh -13.
Screening COc1ccccc1N1CCN(S(=O)(=O)CCNC(=O)C(C)Oc2ccccc2)CC1 (centres undefined) returned CRFBP-R2 block 8 and PABP1 MLLE inh -9.
`c1ccc(Cc2nnc3sc(-c4ccco4)nn23)cc1` gave PABP FP inh 15, CRFBP-R2 block -2, PABP1 MLLE inh -28, eIF4H FP inh 53 and PHOSPHO1 inh 96*.
C[C@@H]1CCCCO[C@@H](CN(C)CC2CC2)[C@@H](C)CN([C@H](C)CO)C(=O)c2cc(N(C)C)ccc2O1 was read as CRFBP-R2 block 66* and PABP1 MLLE inh -4.
CCOC(=O)C1CCN(S(=O)(=O)c2cccc(-c3cn4cccc(C)c4n3)c2)CC1 was read as PABP FP inh 14, CRFBP-R2 block -10, PABP1 MLLE inh 5, eIF4H FP inh -2 and PHOSPHO1 inh -47.
Screening COc1cc(CN2C[C@@H](CO)O[C@@H](n3cnc4c(N5CCCC5)ncnc43)C2)cc(OC)c1OC returned PABP1 MLLE inh 5.
`Cc1c(C(=O)NCc2ccc3c(c2)OCCO3)sc(=O)n1Cc1ccc(S(=O)(=O)N(C)C)cc1` gave PABP1 MLLE inh -7.
Screening Cc1c(C)c2ccc(OCC(=O)NCCc3c[nH]c4ccccc34)cc2oc1=O returned PABP1 MLLE inh 2.
Screening COc1ccc(CN2CCS(=O)(=O)CC2)cc1OC returned PABP FP inh 4, CRFBP-R2 block 64*, PABP1 MLLE inh 13, eIF4H FP inh -5 and PHOSPHO1 inh 6.
For CCCOc1ccc(CCc2n[nH]c(=S)n2Cc2ccccc2)cc1 the results were PABP FP inh -3, CRFBP-R2 block 12, PABP1 MLLE inh -59, eIF4H FP inh 9 and PHOSPHO1 inh 79*.
For CC1(C(=O)NS(=O)(=O)c2ccccc2Cl)CCN1C(=O)COc1ccc(Cl)cc1 (centres undefined) the results were PABP1 MLLE inh -7.
Screening FC(F)(F)c1cccc(NC(=S)Nc2cccc(NC(=S)Nc3cccc(C(F)(F)F)c3)n2)c1 returned PABP FP inh 5, CRFBP-R2 block 1, PABP1 MLLE inh 47*, eIF4H FP inh 3 and PHOSPHO1 inh -10.
O=C(C(Sc1ccccc1)c1ccccc1)N1CCOCC1 (centres undefined) was read as PABP FP inh -9, CRFBP-R2 block -2, PABP1 MLLE inh 5, eIF4H FP inh -20 and PHOSPHO1 inh -9.
For COc1cccc(-c2cc3nc(NCCN4CCCC4)n(C)c(=O)c3s2)c1 the results were PABP1 MLLE inh -12.
`COc1cc(C(O)c2nc(-c3ccc(C)c(C)c3)cs2)ccc1F` (centres undefined) gave PABP1 MLLE inh -10.
`O=C(c1ccoc1)N1CCN(c2cc(-c3cccc(F)c3)nc3cc(-c4cccc(Cl)c4)nn23)CC1` gave CRFBP-R2 block 17 and PABP1 MLLE inh -18.
CC[n+]1c(C)n(-c2ccccc2)c2ccc(C(=O)OC)cc21 was read as PABP FP inh 69*, CRFBP-R2 block -8, PABP1 MLLE inh -85, eIF4H FP inh 1 and PHOSPHO1 inh 12.
COCCCNc1nc2ccccc2nc1NS(=O)(=O)c1cccc(Cl)c1 was read as PABP FP inh 22, CRFBP-R2 block 14, PABP1 MLLE inh 43* and eIF4H FP inh 43.
Cc1nc(NC(=O)CC(C)C)sc1-c1csc(Nc2ccc(Cl)cc2Cl)n1 was read as PABP FP inh -2, CRFBP-R2 block -11, PABP1 MLLE inh 4, eIF4H FP inh -7 and PHOSPHO1 inh 55.
`NC(=S)N=Nc1c(O)[nH]c2cc(F)c(F)cc12` gave PABP FP inh 2, CRFBP-R2 block 34, PABP1 MLLE inh 40*, eIF4H FP inh -8 and PHOSPHO1 inh 21.
`O=C(O)c1ccc(-c2ccc(/C=C3\NC(=O)N(Cc4ccc(Cl)cc4)C3=O)o2)cc1Cl` gave PABP FP inh 71*, CRFBP-R2 block 3, PABP1 MLLE inh -16, eIF4H FP inh 86 and PHOSPHO1 inh 24.
`N#C/C(=C(/O)CCl)c1nc2ccccc2[nH]1` gave PABP FP inh active, CRFBP-R2 block -2, PABP1 MLLE inh -15, eIF4H FP inh inconclusive and PHOSPHO1 inh 12.
For C=CCn1c(-c2ccc(Cl)cc2)c[nH]c1=S the results were PABP FP inh -5, CRFBP-R2 block -28, PABP1 MLLE inh -55, eIF4H FP inh -4 and PHOSPHO1 inh 94*.
Screening O=C(c1ccco1)N1N=C(c2cccs2)CC1c1ccccc1O (centres undefined) returned PABP FP inh -19, CRFBP-R2 block 93*, PABP1 MLLE inh -17, eIF4H FP inh -5 and PHOSPHO1 inh 29.
Screening COC(=O)CCN1CCN(S(=O)(=O)c2ccccc2Br)CC1 returned PABP FP inh 6, CRFBP-R2 block 6, PABP1 MLLE inh 3, eIF4H FP inh 14 and PHOSPHO1 inh 62*.
For CCc1nc2ccc(C(=O)N(C)Cc3ccccc3)cn2c1N(C)Cc1ccc(OC)cc1 the results were PABP1 MLLE inh -1.
Cc1ccc(C(=O)NNC(=O)Cc2nc3nc(C)cc(C)n3n2)cc1 was read as CRFBP-R2 block -1, PABP1 MLLE inh 2 and PHOSPHO1 inh 41.
